# Screen size: about 310,000 compounds; about 14,000 (4.5%) showed an effect of 50% or more. The effect is printed as a negative number. This excerpt belongs to a sample that is enriched for strong results.
# Molecular target: human ether-à-go-go-related gene (hERG) potassium channel (human, UniProt Q12809)
# Experiment: primary screen, population patch clamp on CHO cells stably expressing hERG; higher = less effect of the substance
# 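Note: peak tail current of the secondary pulse compared with the same well before compound.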
# human ether-à-go-go-related gene (hERG) potassium channel, sequence (Q12809 whole entry, looked up): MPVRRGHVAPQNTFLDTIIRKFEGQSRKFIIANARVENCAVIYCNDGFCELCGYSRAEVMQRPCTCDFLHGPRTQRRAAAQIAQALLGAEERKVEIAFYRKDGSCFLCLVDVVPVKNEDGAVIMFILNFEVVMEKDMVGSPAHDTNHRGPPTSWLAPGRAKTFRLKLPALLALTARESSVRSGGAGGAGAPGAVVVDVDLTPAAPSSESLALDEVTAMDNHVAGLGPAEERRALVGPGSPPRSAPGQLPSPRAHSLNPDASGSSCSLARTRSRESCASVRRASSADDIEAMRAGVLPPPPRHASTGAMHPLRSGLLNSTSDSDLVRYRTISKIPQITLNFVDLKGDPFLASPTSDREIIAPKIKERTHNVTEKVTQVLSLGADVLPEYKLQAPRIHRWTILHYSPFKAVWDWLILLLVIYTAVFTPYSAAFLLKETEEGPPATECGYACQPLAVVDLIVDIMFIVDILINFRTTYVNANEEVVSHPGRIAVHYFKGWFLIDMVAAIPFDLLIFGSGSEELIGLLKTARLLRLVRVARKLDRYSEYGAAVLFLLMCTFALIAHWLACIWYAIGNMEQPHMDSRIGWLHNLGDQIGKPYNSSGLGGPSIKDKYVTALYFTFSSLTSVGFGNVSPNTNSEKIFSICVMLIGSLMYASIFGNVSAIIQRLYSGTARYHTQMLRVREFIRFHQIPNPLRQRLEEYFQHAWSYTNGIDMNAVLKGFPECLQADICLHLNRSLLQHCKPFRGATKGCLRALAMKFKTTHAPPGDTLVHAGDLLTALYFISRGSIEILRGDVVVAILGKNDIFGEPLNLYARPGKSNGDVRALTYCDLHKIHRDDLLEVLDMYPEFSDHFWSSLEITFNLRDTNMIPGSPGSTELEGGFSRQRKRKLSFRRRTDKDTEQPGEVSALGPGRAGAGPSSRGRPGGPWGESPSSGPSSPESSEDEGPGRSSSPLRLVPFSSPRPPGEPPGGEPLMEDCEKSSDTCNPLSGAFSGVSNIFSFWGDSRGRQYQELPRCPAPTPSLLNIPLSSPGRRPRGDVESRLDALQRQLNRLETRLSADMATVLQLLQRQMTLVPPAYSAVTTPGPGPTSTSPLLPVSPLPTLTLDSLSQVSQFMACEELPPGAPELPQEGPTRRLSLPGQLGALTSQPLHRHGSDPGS
row,Compound,"hERG current change (%, negative = inhibition) at 10uM [%]"
1,CCOC(=O)N1CCC(N2CCCC(CO)(Cc3ccccc3C)C2)CC1 (stereo not drawn),0.621
2,Fc1cccc(Cl)c1CSc1ccc(-c2cccnc2)nn1,-68.9
3,Cc1ccccc1C(=O)Nc1c2c(nc3ccccc13)CCCC2,-5.54
4,CCOc1cc(NC(=S)NCC(C)C)c(OCC)cc1NC(=O)c1cccs1,13.2
5,COc1ccc(OCC(=O)Nc2cc(-c3nn4c(C)nnc4s3)ccc2C)cc1,-4.85
6,O=C(CN1C(=O)NC2(CCCC2)C1=O)N1CCN(S(=O)(=O)c2ccccc2F)CC1,22.3
7,N#CSCC(=O)c1cccc2ccccc12,-24.8
8,Cc1cccc(NC(=O)CCN2CC(C)CC(C)C2)c1.Cl (stereo not drawn),-49.2
9,COc1ccccc1NC(=O)N(CCN1CCOCC1)Cc1cc2cc(C)cc(C)c2[nH]c1=O,-33.2
10,Cc1ccc2c(C)c(C(=O)Nc3c(C)n(C)n(-c4ccccc4)c3=O)oc2c1,-2.96
11,O=C(NCCc1ccccc1Cl)c1cc(COc2ccc(F)cc2F)on1,7.59
12,O=C(C(Cc1ccccc1)n1cccc1)N1CCN(C2CCCCC2)CC1 (stereo not drawn),-56.6
13,CCN(CC)CCNC(=O)c1cc2cc(Br)ccc2s1,-61.1
14,O=C(/C=C/c1ccc(F)cc1)NC(=S)N1C[C@H]2C[C@H](C1)c1cccc(=O)n1C2,-22.9
15,Cn1c(=O)[nH]c(=O)c2c1nc(CN1CCN(c3ccccc3F)CC1)n2CCCc1ccccc1,-33.7
16,O=C(CNC(=O)c1ccccc1Cl)NC1CCN(Cc2ccccc2)CC1,13.1
17,O=C(O)C1CCCCC1C(=O)NCCCN1CCOCC1 (stereo not drawn),-1.05
18,O=C1OCC/C1=C\c1ccc(O)cc1,12.3
19,Cc1oc(-c2ccc(F)cc2F)nc1CN1C[C@@H]2C[C@@H](C1)c1cccc(=O)n1C2,-74.4
20,COc1ccccc1NC(=S)NNC(=O)c1c(Cl)c(C)nn1C,32.8
21,Nc1sc(-c2ccccc2)n[n+]1Cc1cccc2cccnc12.[Br-],-66.7
22,COc1ccccc1Cc1nc(-c2cccnc2)no1,14.8

row,Compound,"hERG current change (%, negative = inhibition) at 10uM [%]"
1,COc1cc(CNCc2ccncc2)cc(Br)c1OCc1ccccc1F.Cl,-43.3
2,CCc1ccc(-c2cc3c(=O)n(CC(=O)NCCN4CCCCC4C)nc(C)n3n2)cc1 (stereo not drawn),-57.5
3,C=CCSc1nnnn1-c1ccc(OC)cc1,-20
4,CCOC(=O)c1c(NC(=O)CN2CCCCC2)sc2c1CCN(C(=O)OCC)C2,-10.9
5,O=c1c(C=NCCCn2ccnc2)c(-c2ccccc2)[nH]n1-c1nc2ccccc2s1,-71.4
6,CCc1nc(C)c(C#N)c2cc(OC)c(OC)cc12,1.21
7,COc1ccc(N(C)S(=O)(=O)c2cccc(C(=O)NCC(c3cccs3)N(C)C)c2)cc1 (stereo not drawn),-52.3
8,CCOC(=O)C1CCN(C(=O)CN(c2cc(OC)ccc2OC)S(=O)(=O)c2ccccc2)CC1,-2.73
9,CCOCCn1c(CN2CCN(C(=O)c3ccco3)CC2)nc2c1c(=O)n(C)c(=O)n2C,-3.37
10,O=C(NCCN1CCOCC1)c1cc(-c2ccc(Br)cc2)on1,-22
11,Cl.O=C(OCCN1CCOCC1)c1cccs1,6.58
12,CCc1ccccc1NC(=O)CN1CCN(C(=O)CNC(=O)c2ccc(N3CCCC3=O)cc2)CC1,-3.9
13,COc1ccc2c(c1)c(C(=O)N/N=C/c1cccc(Br)c1)c(C)n2C,-15.9
14,COc1ccccc1NC(=S)N1CCN(C/C=C/c2ccccc2)CC1,-0.974
15,COc1ccc(N(CC(O)Cn2c(C)nc3ccccc32)S(=O)(=O)c2ccccc2)cc1 (stereo not drawn),4.8
16,COc1ccc(-c2nn(CCC#N)cc2C(=O)Nc2cccc(C(=O)O)c2)cc1OC,20.9
17,Cc1cc(NC(=O)CCN2CCCCC2)ccc1Br,-72.8
18,CS(=O)(=O)Nc1ccc(C(=O)NCCSCc2ccccc2)cc1,-45.1
19,CN(C)c1ccc(C(=S)N2CCCCCC2)cc1,-5.79
20,c1ccc(Nc2nc(N3CCCCC3)nc(N3CCCCC3)n2)cc1,-4.68
21,COc1ccc(-n2cc(CNC3CCN(C)CC3)c(-c3cccc(F)c3)n2)cc1,-77.5
22,COc1ccc(C(=O)Cn2c(C(=O)/C=C/c3ccccc3)nc3ccccc32)cc1,-16.4

row,Compound,"hERG current change (%, negative = inhibition) at 10uM [%]"
1,O=S(=O)(c1ccc2c(c1)OCCO2)N1CCC(c2nc3ccc(Cl)cc3[nH]2)CC1,-56.6
2,Cl.OC(COc1ccc(Br)cc1)CN1CCOCC1 (stereo not drawn),-0.178
3,Cc1ccc(Cn2nnnc2CN2CCC(O)(c3ccc(F)cc3)CC2)cc1,-7.64
4,COc1cccc(N2CCN(C(=O)c3cc4c(=O)n(Cc5ccccc5)ccc4nc3C)CC2)c1,-49.8
5,CSCC[C@H](NC(=O)Nc1cccc(C(F)(F)F)c1)C(=O)O,-0.0702
6,CCOC(=O)C1=C(CN2CCN(C(=O)c3ccco3)CC2)NC(=O)NC1c1ccc(Cl)cc1 (stereo not drawn),-35
7,CCN1CCN(CCCNC(=O)C2c3ccccc3C(=O)N(c3ccc(OC)cc3)C2c2ccc(OC)cc2)CC1 (stereo not drawn),1.22
8,COc1ccc(NC(=O)NC2(C(=O)N3CCCC3)CCCCC2)cc1,22
9,COC(=O)c1cc2occc2n1CC(=O)Nc1ccc(OC)c(OC)c1OC,0.151
10,Cc1ccc(-c2noc(CCCN3C(=O)c4ccccc4C3=O)n2)cc1,9.03
11,O=S(=O)(Cc1ccccc1)NCC1CCCN(Cc2ccc3nonc3c2)C1 (stereo not drawn),-51.2
12,O=C(c1ccc(N2CCCCC2)c([N+](=O)[O-])c1)N1CCN(c2ccccn2)CC1,-66.8
13,CCOC(=O)COn1c(-n2nc(C)cc2C)nc2ccccc2c1=O,0.487
14,CCS(=O)(=O)Nc1cccc(C2=NN(S(C)(=O)=O)C(c3ccccc3)C2)c1 (stereo not drawn),-14.6
15,Cc1cc(C)c(C#N)c(Nc2ccccc2C)n1,12.4
16,Cn1c(=O)[nH]c(=O)c2c1nc(N1CCOCC1)n2CCc1ccccc1,-0.713
17,O=C(NCCC1=CCCCC1)C1CCN(c2nc3ccccc3o2)CC1,-13.9
18,Cc1ccc(C(CNS(=O)(=O)c2ccc(F)cc2)N2CCN(C)CC2)cc1 (stereo not drawn),-58.3
19,O=C(NCCCN1CCOCC1)/C(=C/c1cccs1)NC(=O)c1ccccc1,-21.8
20,CC(C)Cc1ccc(CN2CCCC(NC(=O)c3cccc(-n4cnnc4)c3)C2)cc1 (stereo not drawn),-81
21,Cc1cccc(N2CCN(S(=O)(=O)c3cccs3)CC2)c1C,-15.8
22,Cc1cc(NC(CC(C)C)C(=O)O)nc(Cc2ccccc2)n1 (stereo not drawn),9.96

row,Compound,"hERG current change (%, negative = inhibition) at 10uM [%]"
1,O=C(Nc1cccc(F)c1)C1C2C=CC3(CN(CCCN4CCOCC4)C(=O)C13)O2 (stereo not drawn),-8.87
2,Fc1ccc2c(c1)nnn2C1CCN(Cc2c(Cl)cccc2Cl)CC1,7.11
3,Cc1cccn2cc(-c3cccc(S(=O)(=O)N4CCOCC4)c3)nc12,0.676
4,CC(C)CC(c1nnnn1Cc1ccccc1)N1CCN(C(=O)c2ccco2)CC1 (stereo not drawn),-63.4
5,O=C(COc1ccc(F)cc1)Nc1nnc(-c2ccncc2)s1,-6.52
6,O=C(NCc1ccccc1)C1Cc2ccccc2CN1C(=O)c1ccco1 (stereo not drawn),-12.2
7,COc1ccc(CCN2C(=O)CC(N3CCN(C/C=C/c4ccccc4)CC3)C2=O)cc1OC (stereo not drawn),-43.9
8,C=CCn1cccc(C(=O)Nc2ccc(C)c(Cl)c2)c1=O,10
9,Cc1sc2nc(CSc3ccccc3)nc(N3CCOCC3)c2c1C,2.04
10,C=CCOc1ccccc1C1C2=C(CC(C)(C)CC2=O)Nc2c1c(=O)n(C)c(=O)n2C (stereo not drawn),-3.8
11,CCN(CC)S(=O)(=O)c1ccc2c(c1)N(CC(=O)N(CCc1ccncc1)C(C)C)C(=O)CO2,-53.3
12,Cc1ccc(N(C(=O)c2csnn2)C(C(=O)NC2CCCCC2)c2ccncc2)cc1 (stereo not drawn),-1.71
13,O=c1cc(CN2CCOCC2)c2ccc(O)c(O)c2o1,10.1
14,O=C(O)C1CCN(C(=O)Cc2ccccc2)CC1,6.27
15,Cc1ccc(S(=O)(=O)N2CCCCC2)cc1NC(=O)CSc1ncn[nH]1,12
16,CN(CC(=O)Nc1ccc2c(c1)OCO2)S(=O)(=O)c1ccc(F)cc1,-4.45
17,O=C1CCCN1CCCn1cnc2c([nH]c3ccc(F)cc32)c1=O,-42.2
18,Cc1nc(CC(=O)N2CCN(S(=O)(=O)c3ccccc3C#N)CC2)cs1,10.3
19,CC(=O)C1=C(C)NC(SCC(=O)c2ccc(Cl)c(Cl)c2)=C(C#N)C1c1ccco1 (stereo not drawn),5.27
20,CCOC(=O)CSC1=N/C(=C\c2cc(OC)c(OC)c(OC)c2)C(=O)N1C,-7.36
21,O=C(/C=C/c1ccc([N+](=O)[O-])s1)N1CCN(c2ccccc2)CC1,-37
